Results reported in PubChem BioAssay (NCI).
Compounds without any hit were thinned out: in the full panel of roughly 83,000, 20% have a hit.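 Interpretation: 100, growth as untreated; towards 0, rising growth inhibition; 0, no net growth; 0 to -100, cell death. Compounds scoring below 10 were considered active.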 Calls of active or inactive are those of the source.

What was measured:
Assay in all cases: NCI-60 one-dose screen, 48 h (100 = growth as untreated, 0 = no growth, -100 = all killed)
Details in all cases: 10 µM unless noted
SN12C renal = system: SN12C renal
UO-31 renal = system: UO-31 renal
TK-10 renal = system: TK-10 renal
ACHN renal = system: ACHN renal
CAKI-1 renal = system: CAKI-1 renal
A498 renal = system: A498 renal
MOLT-4 leukemia = system: MOLT-4 leukemia
EKVX NSCLC = system: EKVX NSCLC
CCRF-CEM leukemia = system: CCRF-CEM leukemia

Measured: growth

CN1CCN(CC(=O)Nc2nc(-c3cccc(NS(=O)(=O)c4cccc5c(N(C)C)cccc45)c3)cs2)CC1
inactive: SN12C renal 69.7% | UO-31 renal 58.3% | TK-10 renal 100% | ACHN renal 82.3% | CAKI-1 renal 67.9% | A498 renal 96.8% | MOLT-4 leukemia 46.2%

O=C(NCCc1ccc(O)c(O)c1)C12CC3CC(CC(C3)C1)C2
inactive: EKVX NSCLC 111% | SN12C renal 96.7% | UO-31 renal 66.2% | TK-10 renal 90.3% | ACHN renal 90.7% | CAKI-1 renal 51.5% | A498 renal 101% | CCRF-CEM leukemia 23.7% | MOLT-4 leukemia 72.9%

O=[N+]([O-])c1ccc(Sc2cccc[n+]2[O-])c2nonc12
inactive: EKVX NSCLC 98.2% | SN12C renal 93.6% | UO-31 renal 49.1% | TK-10 renal 133% | ACHN renal 95.4% | CAKI-1 renal 102% | A498 renal 113%
active: CCRF-CEM leukemia -18.8%

NC1=NCc2nc3ccccc3c(=O)n2C1
inactive: EKVX NSCLC 107% | SN12C renal 98% | UO-31 renal 70.1% | ACHN renal 99.5% | CAKI-1 renal 92.7% | A498 renal 110% | MOLT-4 leukemia 91.2%

O=C(NCCCNc1cc(-c2cn(-c3ccccc3)nc2-c2cccc(O)c2)ccn1)c1ccccc1
inactive: EKVX NSCLC 47.6% | SN12C renal 61.1% | UO-31 renal 22.6% | TK-10 renal 67.3% | ACHN renal 45.8% | CAKI-1 renal 37.3% | A498 renal 31.1% | CCRF-CEM leukemia 36.6%

O=S(=O)(O)c1ccc(N/N=C/c2ccccc2Cl)cc1
inactive: EKVX NSCLC 116% | SN12C renal 106% | UO-31 renal 82.7% | TK-10 renal 104% | ACHN renal 99.6% | CAKI-1 renal 89.8% | A498 renal 100% | CCRF-CEM leukemia 95.4% | MOLT-4 leukemia 103%

COc1ccc(-c2c(N)n[nH]c2-c2ccc(Cl)cc2O)cc1OC
inactive: EKVX NSCLC 109% | SN12C renal 52.4% | UO-31 renal 74% | TK-10 renal 102% | ACHN renal 96.1% | CAKI-1 renal 90.5% | A498 renal 86.6% | CCRF-CEM leukemia 69.1% | MOLT-4 leukemia 107%

CC(C)(C)c1ccc(/C=C/C(=O)Nc2ccc(O)cc2)cc1
inactive: EKVX NSCLC 89.2% | SN12C renal 61.8% | UO-31 renal 31.6% | TK-10 renal 103% | ACHN renal 60.6% | CAKI-1 renal 61.7% | A498 renal 103% | MOLT-4 leukemia 29.4%

COC(=O)[C@]12CC[C@@H](C)[C@H](C)[C@@H]1C1=CC[C@@H]3[C@@]4(C)C(C=O)=C[C@@](C)(COC(=O)c5ccco5)C4=CC[C@@]3(C)[C@]1(C)CC2
active: UO-31 renal -55.3% | TK-10 renal 6.65% | ACHN renal -33.9% | CCRF-CEM leukemia 4.27%
inactive: EKVX NSCLC 11% | SN12C renal 17.1% | CAKI-1 renal 14.3% | A498 renal 22.2%

O=[N+]([O-])c1ccc(C2CC(c3ccccc3)=Nc3ccccc3S2)cc1 (stereo unspecified)
inactive: EKVX NSCLC 112% | SN12C renal 103% | UO-31 renal 56.4% | TK-10 renal 148% | ACHN renal 103% | CAKI-1 renal 93.6% | A498 renal 114% | CCRF-CEM leukemia 73.2%

O=C(c1ccccc1)c1c(/C=C/c2ccc(Cl)cc2)nc2ccccc2c1/C=C/c1cccs1
inactive: EKVX NSCLC 88.2% | SN12C renal 90.2% | UO-31 renal 82.9% | TK-10 renal 99% | ACHN renal 93.8% | CAKI-1 renal 81.2% | A498 renal 77.1% | CCRF-CEM leukemia 96.4% | MOLT-4 leukemia 94.2%

N#CCN1C(=O)C2C3=C(CCCC3)SC2N=C1CN1CCCC1 (stereo unspecified)
inactive: EKVX NSCLC 96% | SN12C renal 100% | TK-10 renal 104% | ACHN renal 104% | CAKI-1 renal 104% | A498 renal 100% | MOLT-4 leukemia 79.9%
active: UO-31 renal 7.35%

CC1OC(O[C@H]2/C=C/C=C/C=C/C=C/C=C/C=C/C=C/[C@H](C)[C@@H](O)[C@@H](C)[C@H](C)OC(=O)CC(O)CC(O)CCC(O)C(O)CC(O)C[C@]3(O)C[C@H](O)C(C(=O)O)C(C2)O3)C(O)[C@H](N)C1O (stereo partly specified)
inactive: CAKI-1 renal 36.1% | CCRF-CEM leukemia 36.8%
active: EKVX NSCLC -14.3% | SN12C renal -84.1% | UO-31 renal -94.3% | TK-10 renal -40.7% | ACHN renal -80.3% | A498 renal 9.81%
